# Experimental data taken from ChEMBL document CHEMBL5724796, “Tm Shift (DSF) assay results for EUbOPEN Chemogenomics Library” (2024).
# How the values were obtained:
# Conditions in all cases: Compound concentration 20.0 uM
# [1] = target: Tyrosine-protein kinase ABL1 (Homo sapiens) (UniProt P00519)
# [2] = target: Bromodomain-containing protein 4 (Homo sapiens) (UniProt O60885)
# [3] = target: Cyclin-dependent kinase 2 (Homo sapiens) (UniProt P24941)
# [4] = target: Casein kinase I isoform delta (Homo sapiens) (UniProt P48730)
# Sequence of Casein kinase I isoform delta (Homo sapiens) (P48730 whole entry, looked up, canonical isoform): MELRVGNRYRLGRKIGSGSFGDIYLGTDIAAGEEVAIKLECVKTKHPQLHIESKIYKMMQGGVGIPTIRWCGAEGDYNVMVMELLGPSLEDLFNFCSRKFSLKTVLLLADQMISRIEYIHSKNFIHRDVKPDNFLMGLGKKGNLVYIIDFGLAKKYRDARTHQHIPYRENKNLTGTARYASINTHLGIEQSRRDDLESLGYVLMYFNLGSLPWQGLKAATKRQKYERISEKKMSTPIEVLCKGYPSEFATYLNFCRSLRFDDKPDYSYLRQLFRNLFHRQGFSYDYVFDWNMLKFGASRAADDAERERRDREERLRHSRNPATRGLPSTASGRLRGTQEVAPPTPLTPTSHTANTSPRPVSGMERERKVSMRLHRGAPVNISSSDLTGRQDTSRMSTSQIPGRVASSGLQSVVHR
# [5] = target: Glycogen synthase kinase-3 beta (Homo sapiens) (UniProt P49841)
# Sequence of Glycogen synthase kinase-3 beta (Homo sapiens) (P49841 whole entry, looked up): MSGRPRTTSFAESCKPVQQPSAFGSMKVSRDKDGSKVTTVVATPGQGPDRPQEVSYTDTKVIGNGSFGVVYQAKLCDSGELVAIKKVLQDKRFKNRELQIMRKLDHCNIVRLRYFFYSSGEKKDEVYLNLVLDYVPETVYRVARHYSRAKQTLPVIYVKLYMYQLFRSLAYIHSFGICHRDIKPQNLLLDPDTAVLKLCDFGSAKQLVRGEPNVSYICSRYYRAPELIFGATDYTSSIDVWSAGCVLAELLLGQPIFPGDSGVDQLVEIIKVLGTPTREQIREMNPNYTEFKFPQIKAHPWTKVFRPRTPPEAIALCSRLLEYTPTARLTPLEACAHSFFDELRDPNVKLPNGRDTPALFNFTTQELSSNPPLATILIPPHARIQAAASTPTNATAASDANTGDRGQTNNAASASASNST
# [6] = target: Mitogen-activated protein kinase 1 (Homo sapiens) (UniProt P28482)
# Sequence of Mitogen-activated protein kinase 1 (Homo sapiens) (P28482 whole entry): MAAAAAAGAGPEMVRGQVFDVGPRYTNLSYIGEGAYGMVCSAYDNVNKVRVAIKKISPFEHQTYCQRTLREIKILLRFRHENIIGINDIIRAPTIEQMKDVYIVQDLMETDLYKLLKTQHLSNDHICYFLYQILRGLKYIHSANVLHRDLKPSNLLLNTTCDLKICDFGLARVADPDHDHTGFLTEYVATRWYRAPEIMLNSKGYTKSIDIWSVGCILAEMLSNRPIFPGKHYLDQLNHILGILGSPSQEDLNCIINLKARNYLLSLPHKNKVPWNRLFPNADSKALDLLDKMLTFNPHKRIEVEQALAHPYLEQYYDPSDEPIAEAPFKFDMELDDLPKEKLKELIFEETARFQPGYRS
# [7] = target: T1, Aurora kinase A (Homo sapiens) (UniProt O14965)
# T1 sequence (whole entry): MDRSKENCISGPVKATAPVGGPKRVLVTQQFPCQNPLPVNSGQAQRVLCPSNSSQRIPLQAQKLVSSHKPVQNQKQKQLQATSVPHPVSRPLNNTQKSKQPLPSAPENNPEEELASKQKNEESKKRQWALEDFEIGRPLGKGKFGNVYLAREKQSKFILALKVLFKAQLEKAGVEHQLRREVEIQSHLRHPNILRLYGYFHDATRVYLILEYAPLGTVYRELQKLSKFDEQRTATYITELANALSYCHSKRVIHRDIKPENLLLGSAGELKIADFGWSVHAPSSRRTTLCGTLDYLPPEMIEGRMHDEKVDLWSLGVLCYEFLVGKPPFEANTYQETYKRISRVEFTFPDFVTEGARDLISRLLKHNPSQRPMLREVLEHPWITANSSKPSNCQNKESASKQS
# [8] = target: T2, Transcription intermediary factor 1-alpha (Homo sapiens) (UniProt O15164)
# T2 sequence (whole entry): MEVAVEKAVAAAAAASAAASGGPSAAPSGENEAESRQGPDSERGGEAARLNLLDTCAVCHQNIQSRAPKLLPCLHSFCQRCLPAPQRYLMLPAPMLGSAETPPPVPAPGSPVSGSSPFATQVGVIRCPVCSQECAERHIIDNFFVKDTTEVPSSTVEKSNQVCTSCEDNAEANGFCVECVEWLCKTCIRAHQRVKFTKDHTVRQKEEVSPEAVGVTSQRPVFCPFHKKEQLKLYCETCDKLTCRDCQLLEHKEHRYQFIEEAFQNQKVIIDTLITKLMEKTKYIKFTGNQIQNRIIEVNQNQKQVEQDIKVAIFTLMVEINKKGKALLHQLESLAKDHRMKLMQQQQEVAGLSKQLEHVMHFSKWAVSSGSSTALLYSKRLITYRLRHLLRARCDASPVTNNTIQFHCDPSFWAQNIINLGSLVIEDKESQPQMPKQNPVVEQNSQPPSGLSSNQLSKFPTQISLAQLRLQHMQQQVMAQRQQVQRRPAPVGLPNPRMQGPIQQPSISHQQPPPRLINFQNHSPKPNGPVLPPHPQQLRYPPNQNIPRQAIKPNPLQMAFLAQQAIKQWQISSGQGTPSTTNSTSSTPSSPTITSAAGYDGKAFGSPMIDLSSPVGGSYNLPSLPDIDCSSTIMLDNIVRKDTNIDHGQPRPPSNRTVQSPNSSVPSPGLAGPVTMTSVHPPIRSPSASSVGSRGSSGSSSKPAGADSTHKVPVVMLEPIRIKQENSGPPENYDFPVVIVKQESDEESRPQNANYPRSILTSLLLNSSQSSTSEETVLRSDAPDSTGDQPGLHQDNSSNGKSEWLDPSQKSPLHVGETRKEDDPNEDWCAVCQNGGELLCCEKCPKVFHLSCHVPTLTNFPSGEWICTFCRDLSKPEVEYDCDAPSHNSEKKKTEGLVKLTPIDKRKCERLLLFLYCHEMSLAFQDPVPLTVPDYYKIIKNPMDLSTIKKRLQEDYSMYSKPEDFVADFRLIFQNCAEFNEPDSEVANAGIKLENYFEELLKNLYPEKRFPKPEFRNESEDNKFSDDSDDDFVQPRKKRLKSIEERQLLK
# Sequence of Tyrosine-protein kinase ABL1 (Homo sapiens) (P00519 whole entry): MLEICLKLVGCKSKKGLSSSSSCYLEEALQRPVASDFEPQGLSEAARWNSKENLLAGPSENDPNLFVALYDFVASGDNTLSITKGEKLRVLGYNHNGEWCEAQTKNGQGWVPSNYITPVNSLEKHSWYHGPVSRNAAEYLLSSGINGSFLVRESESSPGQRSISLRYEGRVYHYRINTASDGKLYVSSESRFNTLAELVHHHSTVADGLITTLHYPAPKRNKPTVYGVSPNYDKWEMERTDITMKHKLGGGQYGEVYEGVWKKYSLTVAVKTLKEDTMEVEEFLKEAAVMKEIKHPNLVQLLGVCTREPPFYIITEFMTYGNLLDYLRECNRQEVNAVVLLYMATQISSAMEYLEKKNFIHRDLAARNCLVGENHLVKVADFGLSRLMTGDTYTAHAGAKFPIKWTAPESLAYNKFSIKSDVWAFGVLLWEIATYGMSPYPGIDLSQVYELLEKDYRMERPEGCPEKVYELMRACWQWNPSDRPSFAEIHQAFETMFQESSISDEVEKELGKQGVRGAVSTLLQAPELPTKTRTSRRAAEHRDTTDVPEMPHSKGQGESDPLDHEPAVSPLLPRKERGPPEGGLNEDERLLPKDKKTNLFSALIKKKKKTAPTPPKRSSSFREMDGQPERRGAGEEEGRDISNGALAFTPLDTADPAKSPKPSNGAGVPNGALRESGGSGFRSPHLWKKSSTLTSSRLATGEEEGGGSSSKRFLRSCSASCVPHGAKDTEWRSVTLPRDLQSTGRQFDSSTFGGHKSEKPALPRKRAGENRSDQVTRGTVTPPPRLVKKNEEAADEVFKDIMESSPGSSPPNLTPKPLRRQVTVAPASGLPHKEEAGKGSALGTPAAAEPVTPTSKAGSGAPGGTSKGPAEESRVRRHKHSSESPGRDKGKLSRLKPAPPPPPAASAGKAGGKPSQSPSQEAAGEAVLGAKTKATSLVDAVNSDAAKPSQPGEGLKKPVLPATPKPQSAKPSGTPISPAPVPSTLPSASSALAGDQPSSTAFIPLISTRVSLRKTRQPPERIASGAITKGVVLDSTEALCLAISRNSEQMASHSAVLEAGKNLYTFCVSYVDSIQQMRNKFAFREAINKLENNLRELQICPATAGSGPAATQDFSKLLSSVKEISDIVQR
Structure (SMILES),ΔTm [1] [°C],ΔTm [2] [°C],ΔTm [3] [°C],ΔTm [4] [°C],ΔTm [5] [°C],ΔTm [6] [°C],ΔTm [7] [°C],ΔTm [8] [°C]
C[C@H]1CCCN1Cc1nc2cc(NC(=O)c3ccc4c(cnn4C)c3)ccc2[nH]1,2.18,-0.92,0.64,0.92,-0.87,0.27,-0.14,-0.88
CC(C)NC(=O)c1ccc(OC(F)F)c(OCC2CC2)c1,0.64,-3.14,0.29,-0.07,-0.46,0.24,-2.33,1.71
CC(C)N(C[C@H]1O[C@@H](n2cnc3c(N)ncnc32)[C@H](O)[C@@H]1O)[C@H]1C[C@@H](CCc2nc3cc(C(C)(C)C)ccc3[nH]2)C1,0.52,-1.59,0.63,0.57,-0.47,-0.02,0.32,-0.97
N[C@H](C(=O)O)[C@H](OCc1cccc(NC(=O)c2ccc(C(F)(F)F)cc2)c1)C(=O)O,0.24,-3.61,-0.09,-0.32,-0.8,0.12,-2.5,0.13
Cn1nc(C(C)(C)C)cc1C(=O)NC(Cc1cccc(Cl)c1)C(=O)NCC#N (centres undefined),0.37,-2.22,0.71,0.04,0.23,0.2,-1.33,0.74
COc1cc(-c2cn(C)c(=O)c3cnccc23)cc(OC)c1CN(C)C,0.4,-1.71,0.82,-0.03,0.26,0.18,-1.01,0.87
Cc1c(CN2CCC(Nc3ncnc4sc(CC(F)(F)F)cc34)CC2)ccc2[nH]c(C#N)cc12,-0.58,0.25,-0.04,1.22,-1.43,-1.41,-7.15,0.71
O=C(NCc1ncccc1F)c1coc(CCNCCc2nc3ccccc3[nH]2)n1,0.46,-3.66,-0.13,-0.23,-0.87,-0.05,-2.57,-0.59
Nc1nc2cc(CC[C@H]3C[C@@H](n4ccc5c(N)ncnc54)[C@H](O)[C@@H]3O)ccc2cc1Br,2.92,-1.76,-4.38,4.13,-8.32,-17,-10,-0.53
CNCCCN1c2ccccc2CCc2ccccc21,0.08,-2.59,-0.16,-0.01,-1.29,0.06,-1.87,0.96
O=C(NCC(=O)N1CCCCC1)Nc1ccc2nnsc2c1,0.46,-0.58,0.28,0.06,0.23,-0.52,-0.71,0.08
CCc1c(-c2ccccc2)c(-c2ccccc2)nn1-c1ccccc1-c1cccc(OCC(=O)O)c1,-0.2,-8.88,-1.12,-2.01,0,-0.5,-3.9,-3.28
Cc1cc(-c2ccccc2)cc(C(=O)NNS(=O)(=O)c2ccccc2)c1F,0.58,-6.22,-3.62,0.42,-3.1,0,-4.21,-1.85
COC(=O)C1=C(C(=O)OC)[C@@]2([C@@H](Cc3ccc(C)cc3)Nc3ccccc3)C=C[C@@H]1O2,0.44,-0.64,0.54,-0.66,-1.68,-0.27,-2.34,1.28
CC(C)(C)NS(=O)(=O)c1cccc2c(NC(=O)[C@H](Cc3ccccc3)NC(=O)C3CCCCC3)cccc12,0.13,1.07,0.3,-1.46,-0.2,-10.5,-2.29,2.01
COc1cc(-c2cn(C)c(=O)c3cnccc23)cc(OC)c1CN(C)CC(=O)NCCOCCOCCNc1cccc2c1C(=O)N(C1CCC(=O)NC1=O)C2=O (centres undefined),0.07,-1.54,0.21,0.06,0.14,-0.38,-1.03,-0.75
C[C@]12CCCN1CC1=NNC(=O)c3cc(F)cc4[nH]c2c1c34,0.67,2.16,2.04,1.06,8.59,0.1,1.26,0
COc1ccc(CNc2nc(N3CCC[C@H]3CO)ncc2C(=O)NCc2ncccn2)cc1Cl,0.44,-1.19,-0.26,0.12,0.12,0.04,-1.84,-0.51
CC1C(C#N)=C(N)OC2=C1C(=O)CC(c1cccc3ccccc13)C2 (centres undefined),0.3,-2.09,-0.28,3.72,4.85,-2.01,-0.97,-1.61
NCCOCCOCCNC(=O)Cc1ccc(Nc2nc(NCc3ccc(F)cc3)nc(NCC3CCCCC3)n2)cc1,0.61,-3.77,0.63,0.54,0,0.37,-2.14,-0.27
COc1ccc(C2C(C#N)=C(N)OC3=C2C(=O)CC(c2cccc4ccccc24)C3)cc1 (centres undefined),0.45,-2.45,-0.04,-0.36,-0.68,0.85,-1.95,1.45
Cc1cc(/N=N/c2ccc(S(=O)(=O)NC3CCCC3)cc2)c(N)cc1O,0.4,7.29,4.93,1.1,4.28,2.73,0.42,2.48
COc1nc(N)nc(Nc2cc(S(N)(=O)=O)ccc2N[C@@H](c2cccc3c2OC(F)(F)O3)c2ncccc2Cl)n1,1.16,-2.02,-0.4,0.06,-3.33,-12.4,-1.68,0.11
